In PubChem BioAssay (NCATS) one finds Potency and outcome data, which are given here for 22 compounds.

Results filed as inconclusive are left out. Entries that show only a call come without a potency. Activity calls are given as the source filed them. The call rests on the fitted dose curve; in most records, active means well fitted curve in the direction sought with a large enough effect; inconclusive means small, poorly fitted or top-dose-only effect, or another doubt; inactive means no such curve, though single readings can be large; an effect the other way counts as inactive or inconclusive.

The target of test [1] is Luciferin 4-monooxygenase (Photinus pyralis) (UniProt P08659). The experiment in a line: Biochemical firefly luciferase enzyme assay for NPC (AID 624030).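 Further: purified P. pyralis luciferase at 10 nM with luciferin and ATP substrate; nearly all actives have a fitted effect of over 70% in size.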 Conditions: purified P. pyralis luciferase, luminescence, 5 min; series mostly up to 58.6 µM. The essentials:
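Counter-screen for direct inhibition of the luciferase enzyme by approved-drug library compounds, run at 10 nM enzyme in 50 mM Tris acetate (final). Luminescence was read within 5 min of enzyme-buffer addition and normalized to PTC124 versus DMSO (0%).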

A short description of test [2]: qHTS of Trypanosoma Brucei Inhibitors: LOPAC Validation (AID 624147). The following applies: purified enzyme assay, luminescence, 45 min; series mostly up to 57.5 µM. The essentials:
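Activity of T. brucei pyruvate kinase was followed by Kinase-Glo Plus luminescence after the enzyme reacted 45 min at room temperature with 130 uM ADP (final) and substrate. Test compounds were added before ADP at multiple concentrations.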
A general note: In qHTS, concentration-response curves come from the screen itself.

For test [3], the target named is Glucagon-like peptide 1 receptor (Homo sapiens) (UniProt P43220). The experiment in a line: qHTS of GLP-1 Receptor Agonists: LOPAC Validation (AID 624148).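 Further: higher luminescence signal means agonism.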 Conditions: GLP-1R agonist cell assay; series mostly up to 46.1 µM. The procedure, abridged:
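HEK293 cells stably co-expressing a cAMP-responsive luciferase reporter and a hypersensitive GLP-1R were plated 12 h at 37 °C and exposed to compounds for 4-6 hr at 37 °C, 5% CO2. Luminescence was read 12 min after adding detection reagent.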

The nature of test [4]: qHTS of Nrf2 Activators: LOPAC Validation (AID 624149). Conditions: Nrf2/ARE reporter cell assay; series mostly up to 46.1 µM. The procedure, abridged: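 AREc32_Fluc cells, 1000/well, OPTI-MEM + 5% FBS, o/n 37 deg C 5% CO2; compound pin-transfer, 24 hr 37 deg C; Steady-Glo 30 min RT, luminescence read.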
Test [5] can be described thus: HTS Assay for Allosteric Antagonists of the Human D2 Dopamine Receptor: Hit Validation in HTRF (AID 624455). The following applies: Cells stably expressing D1 dopamine receptor, inhibition mode; series mostly up to 46.1 µM. The procedure, abridged: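 HTRF read-out; cells stably expressing D1 receptor; hits scored for inhibition of D1-mediated response. Primary screen: calcium flux, force-coupled inducible Hek293 Trex D2 line, antagonism vs EC80 dopamine.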
(In general: TR-FRET usually uses a lanthanide donor and a delayed reading to cut background.)

Test [6] concerns the target Glutaminase kidney isoform, mitochondrial (Homo sapiens) (UniProt O94925). The experiment in a line: qHTS for Inhibitors of Glutaminase (GLS): LOPAC Validation (AID 624146). Further: nearly all actives have a fitted effect of over 60% in size. Further: potency means the concentration at half of the fitted maximal effect. The following applies: glutaminase enzyme activity inhibition; series mostly up to 46.1 µM. The essentials:
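Glutamate formation by hKGA was monitored fluorometrically using coupled glutamate oxidase, HRP and Amplex Red. Substrate was added as 1 mM L-glutamine solution; incubation was 30 min at RT after an initial read.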

Glutaminase kidney isoform, mitochondrial (Homo sapiens), sequence (O94925 whole entry, looked up, canonical isoform): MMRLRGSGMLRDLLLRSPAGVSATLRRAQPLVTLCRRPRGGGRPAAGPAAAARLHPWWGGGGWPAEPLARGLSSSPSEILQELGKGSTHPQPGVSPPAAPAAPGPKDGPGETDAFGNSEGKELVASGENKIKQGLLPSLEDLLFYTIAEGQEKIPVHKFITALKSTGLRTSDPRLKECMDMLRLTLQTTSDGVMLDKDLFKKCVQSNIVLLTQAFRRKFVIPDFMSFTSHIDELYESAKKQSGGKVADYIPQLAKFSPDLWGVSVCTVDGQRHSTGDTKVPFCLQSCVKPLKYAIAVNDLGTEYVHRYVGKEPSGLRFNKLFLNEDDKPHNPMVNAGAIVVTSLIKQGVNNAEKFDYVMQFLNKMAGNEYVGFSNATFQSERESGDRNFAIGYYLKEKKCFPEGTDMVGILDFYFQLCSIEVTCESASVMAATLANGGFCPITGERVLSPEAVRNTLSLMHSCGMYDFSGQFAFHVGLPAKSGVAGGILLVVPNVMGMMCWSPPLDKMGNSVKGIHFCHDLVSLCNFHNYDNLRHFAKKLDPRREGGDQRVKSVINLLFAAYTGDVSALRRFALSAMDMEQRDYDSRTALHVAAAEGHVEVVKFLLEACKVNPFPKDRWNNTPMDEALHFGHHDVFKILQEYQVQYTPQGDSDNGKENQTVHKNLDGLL
Glucagon-like peptide 1 receptor (Homo sapiens), sequence (P43220 whole entry, looked up): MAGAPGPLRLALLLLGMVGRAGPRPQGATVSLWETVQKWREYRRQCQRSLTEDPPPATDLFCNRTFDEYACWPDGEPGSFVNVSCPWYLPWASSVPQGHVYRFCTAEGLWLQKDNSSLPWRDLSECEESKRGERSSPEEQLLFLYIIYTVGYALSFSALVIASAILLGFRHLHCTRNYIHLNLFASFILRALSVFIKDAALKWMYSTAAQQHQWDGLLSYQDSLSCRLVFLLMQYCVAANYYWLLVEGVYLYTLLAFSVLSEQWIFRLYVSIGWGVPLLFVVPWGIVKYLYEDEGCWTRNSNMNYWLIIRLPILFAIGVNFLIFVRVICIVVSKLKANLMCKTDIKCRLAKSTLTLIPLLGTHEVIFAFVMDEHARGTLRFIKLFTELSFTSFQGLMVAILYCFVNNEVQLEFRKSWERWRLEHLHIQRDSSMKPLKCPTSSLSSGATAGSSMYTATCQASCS
Luciferin 4-monooxygenase (Photinus pyralis), sequence (P08659 whole entry, looked up): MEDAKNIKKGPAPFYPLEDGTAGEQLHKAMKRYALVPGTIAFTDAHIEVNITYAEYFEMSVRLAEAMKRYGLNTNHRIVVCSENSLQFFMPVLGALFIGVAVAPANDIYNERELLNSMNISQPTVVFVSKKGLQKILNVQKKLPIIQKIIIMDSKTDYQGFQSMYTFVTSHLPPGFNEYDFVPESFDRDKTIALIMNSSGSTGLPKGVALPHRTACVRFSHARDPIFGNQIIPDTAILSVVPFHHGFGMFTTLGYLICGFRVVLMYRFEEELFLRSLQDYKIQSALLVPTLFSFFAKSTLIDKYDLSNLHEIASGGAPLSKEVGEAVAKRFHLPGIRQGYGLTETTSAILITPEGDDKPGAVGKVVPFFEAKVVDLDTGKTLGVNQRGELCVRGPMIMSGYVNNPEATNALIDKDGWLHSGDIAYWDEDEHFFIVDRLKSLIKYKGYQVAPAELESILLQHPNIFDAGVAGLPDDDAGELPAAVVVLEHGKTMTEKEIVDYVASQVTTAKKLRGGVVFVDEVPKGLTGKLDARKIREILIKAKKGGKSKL

For the compound `CC(=O)OCC(=O)[C@@]1(O)[C@H](OC(C)=O)C[C@H]2[C@@H]3CCC4=CC(=O)C=C[C@]4(C)[C@@]3(F)[C@@H](O)C[C@@]21C`, the Potency entry in test [1] is “inactive”. As for `CCOC(=O)NNc1ccc(N(CC)CC(C)O)nn1` (configuration not stated), the Potency result in test [1] was “inactive”. Turning to `C[C@@]12CCC[C@H]1[C@@H]1CC[C@H]3C[C@@H](O)CC[C@]3(C)[C@H]1CC2`, the Potency result in test [1] is “inactive”. In the case of `N[C@@H](Cn1ccc(=O)c(O)c1)C(=O)O`, the outcome in test [2], in test [3], in test [4] and in test [5] was inactive. Consider `OC1(c2ccc(Cl)c(C(F)(F)F)c2)CCN(CCCC(c2ccc(F)cc2)c2ccc(F)cc2)CC1`, for which, in test [1], the Potency result was “inactive”. Same read-out and setting: the same measure for `Cc1nc([N+](=O)[O-])cn1-c1ccc([N+](=O)[O-])cc1`: “inactive”; for `Cc1ccc2c(Cl)cc(Cl)c(O)c2n1`: “inactive”. `CC[N+]1(CC)CCC(=C(c2ccccc2)c2ccccc2)C1C` (configuration not stated): the Potency entry in test [1] was “inactive”. With `O=C(CCCCCCCCC#CI)Oc1ccccc1`, the Potency entry in test [1] was “inactive”.

With `Clc1ccc2c(c1)N=C(N1CCNCC1)c1ccccc1N2`, the Potency entry in test [6] is “inactive”. In addition, the call in test [2], in test [3], in test [4] and in test [5] was inactive. Consider `Nc1ncnc2n[nH]c(Nc3ccc(F)cc3)c12`, for which the Potency in test [6] is 10 µM (active). Besides, the outcome in test [2], in test [3], in test [4] and in test [5] was inactive.

Take `O=C1CC2(CCCC2)CC(=O)N1CCNCC1COc2ccccc2O1` (configuration not stated): the Potency result in test [1] was “inactive”. As to `CN(C)CCOC1=Cc2ccccc2Sc2ccc(Cl)cc21`, in test [1], the Potency result is “inactive”. `O=C(O)c1ccccc1S`: the Potency entry in test [1] is “inactive”. Turning to `Cc1cccc(C)c1NC(=O)c1cc(S(N)(=O)=O)c(Cl)cc1O`, in test [1], the Potency entry was “inactive”.

In the case of `O=C(OCC1(COC(=O)c2cccnc2)CCCC(COC(=O)c2cccnc2)(COC(=O)c2cccnc2)C1O)c1cccnc1`, in test [1], the Potency result is “inactive”. With `CC(=O)OCC[N+](C)(C)C`, the Potency entry in test [1] was “inactive”.

On to `COC(=O)C1=CO[C@@H](O)[C@@H]2C(CO)=CC[C@H]12`, for which, in test [6], the Potency entry was “inactive”. In addition, the call in test [2], in test [3], in test [4] and in test [5] was inactive. On to `CCOC(=O)[C@H](CCc1ccccc1)N[C@@H](C)C(=O)N(CC(=O)O)C1Cc2ccccc2C1`, for which the Potency entry in test [1] is “inactive”. With `CCOC(=O)c1ccc(NC(=O)CN2CCCCC2)cc1`, the Potency result in test [1] was “inactive”.

As to `C=CCOc1cc(Cl)ccc1C(=O)NCCN(CC)CC`, the Potency entry in test [1] was “inactive”.

On to `CC[N+](CC)(CC)CCOC(=O)C(C1CCCC1)C1CCCC1`, for which the Potency result in test [1] was “inactive”.
